# In PubChem BioAssay (NCI):
# About 83,000 compounds went through this panel and 20% of them were active in at least one assay; those are over-represented in the sample as a whole.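 Compound tested at a single concentration for 48 hours in 96-well plates; a percent growth value below 10 was scored as active.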 Activity calls are given as the source filed them.
# Test system: HS 578T breast
# Experiment: NCI-60 one-dose screen, 48 h (100 = growth as untreated, 0 = no growth, -100 = all killed)
# Details: 10 µM unless noted
row,Structure (SMILES),growth
1,Cc1cc(C)n(C(=O)c2nn(-c3ccc(Cl)cc3)cc2O)n1,7.1% (active)
2,C[n+]1ccc(Nc2ccc(NC(=O)c3ccc(Nc4cc[n+](C)c5ccc(N)cc45)cc3)cc2)cc1,108% (inactive)
3,COc1ccc(-c2nnc(COc3ccc(NC(=O)Nc4cc(C(F)(F)F)cc(C(F)(F)F)c4)cc3F)o2)cc1,16.8% (inactive)
4,O=C1c2ccccc2-c2c1nc1ccccc1[n+]2[O-],106% (inactive)
5,Oc1ccccc1/C=N\Nc1ccccc1,80.8% (inactive)
6,O=C(O)c1ccc(NC(=O)c2ccc(Nc3ccnc(C(F)(F)F)c3)cc2)cc1,96.8% (inactive)
7,CSc1nnc(C2=CC(=O)c3ccccc3C2=O)n1-c1ccccc1,112% (inactive)
8,COC(=O)[C@]12CC[C@@H](C)[C@H](C)[C@@H]1C1=CC[C@@H]3[C@@]4(C)C=C(O)C(=O)[C@@]5(C)COC(=C54)C[C@@]3(C)[C@]1(C)CC2,-18.8% (active)
9,O=C(Nc1cccc2ccccc12)c1cc2c(cc1Br)OCO2,125% (inactive)
10,COc1ccc(OC)c(NC(=O)c2cc3oc4ccccc4c3cc2O)c1,84.6% (inactive)
11,COc1ccc2[nH]cc(/C=C3/C(=O)Nc4ccc(Cl)cc43)c2c1,31.9% (inactive)
12,O=c1[nH]c(=O)n(C2CC(O)C(CO)O2)cc1C(F)(F)F (centres undefined),70.8% (inactive)
13,CN1CCN(Cc2ccc(NC(=O)c3[nH]ncc3Nc3ccnc4ccnn34)cc2)CC1,63% (inactive)
14,Nc1cc(Cl)c(S(N)(=O)=O)cc1S(N)(=O)=O,106% (inactive)
15,Cc1cc(O)c2c(c1)C[C@H]1[C@@H]3CC[C@H]4CC(=O)CC[C@]4(C)[C@H]3CC(=O)[C@]21C,33% (inactive)
16,COc1ccccc1[C@H]1c2[nH]c3ccccc3c2C[C@H]2C(=O)N(CCCCCCC(=O)NO)CC(=O)N12,53.6% (inactive)
17,c1csc([C@@H]2C[C@@H]3Cc4ccc5ccccc5c4N2O3)c1,101% (inactive)
18,O=C(Nc1cccc([N+](=O)[O-])c1)c1cccc(C(=O)Nc2cccc([N+](=O)[O-])c2)c1,9.17% (active)

row,Structure (SMILES),growth
1,CN(CC(=O)Nc1nc2ccccc2[nH]1)S(=O)(=O)c1ccc(Cl)cc1,87.2% (inactive)
2,OCc1nnn(-c2ccccc2)c1CO,117% (inactive)
3,Cc1cc2c(cc1[N+](=O)[O-])NC(CNC(C)C)CC2 (centres undefined),124% (inactive)
4,CO[C@H]1/C=C/O[C@@]2(C)Oc3c(C)c(O)c4c(O)c(c(/C=N/N5C(C)CN(Cc6ccccc6)CC5C)c(O)c4c3C2=O)NC(=O)/C(C)=C\C=C\[C@H](C)[C@H](O)[C@@H](C)[C@@H](O)[C@@H](C)[C@H](OC(C)=O)[C@@H]1C (some centres undefined),84.6% (inactive)
5,COc1ccc(C(=O)Nc2nc(-c3ccc(Cl)cc3)cs2)cc1,94.3% (inactive)
6,CCCCSc1cc(C)nc(N)n1,92.3% (inactive)
7,CCCc1cc(=O)n2c(C(=O)Nc3ccccc3OC)c(C(=O)Nc3ccc(F)cc3)sc2n1,9.91% [30 µM] (active)
8,O=[N+]([O-])c1ccc2c(c1)S(=O)c1cc([N+](=O)[O-])ccc1N2,99.7% (inactive)
9,C=C(C)[C@H]1CC/C(C)=C/CC[C@]2(C)O[C@H]2CC/C(C=O)=C\C1O (some centres undefined),114% (inactive)
10,C[C@@H]1CC[C@H]2[C@@H](C)C(O)O[C@@H]3O[C@]4(C)CC[C@@H]1[C@]32OO4 (some centres undefined),46.4% (inactive)
11,O=C1Nc2ccccc2C12Nc1cc(Cl)ccc1S2 (centres undefined),135% (inactive)
12,O=C(Oc1ccc[nH]c1=O)c1cccc(Cl)c1,154% (inactive)
13,CN(C)c1ccc(/C=C\c2ccnc3ccccc23)cc1,84.9% (inactive)
14,CCOC(=O)/C=C(/C)Sc1cc(O)c2ccccc2c1O,-28.2% (active)
15,CCC(C)CC(C)C(=O)c1c(O)ccn(O)c1=O (centres undefined),62% (inactive)
16,NC(=O)c1ccccc1NC(=O)c1ccccc1Cl,108% (inactive)
17,CCS(=O)(=O)OCCCl,104% (inactive)
18,COC(=O)CC1=C(C)/C(=C/c2[nH]c(-c3ccc[nH]3)cc2OC)N=C1C,-14.9% (active)

# Test system: NCI/ADR-RES ovarian
# Experiment: as above
# Details: 10 µM unless noted
row,Structure (SMILES),growth
1,Cc1cc(C)n(C(=O)c2nn(-c3ccc(Cl)cc3)cc2O)n1,22.6% (inactive)
2,C[n+]1ccc(Nc2ccc(NC(=O)c3ccc(Nc4cc[n+](C)c5ccc(N)cc45)cc3)cc2)cc1,99.4% (inactive)
3,O=C1c2ccccc2-c2c1nc1ccccc1[n+]2[O-],105% (inactive)
4,Oc1ccccc1/C=N\Nc1ccccc1,44.1% (inactive)
5,O=C(O)c1ccc(NC(=O)c2ccc(Nc3ccnc(C(F)(F)F)c3)cc2)cc1,102% (inactive)
6,CSc1nnc(C2=CC(=O)c3ccccc3C2=O)n1-c1ccccc1,98% (inactive)
7,COC(=O)[C@]12CC[C@@H](C)[C@H](C)[C@@H]1C1=CC[C@@H]3[C@@]4(C)C=C(O)C(=O)[C@@]5(C)COC(=C54)C[C@@]3(C)[C@]1(C)CC2,-42.8% (active)
8,O=C(Nc1cccc2ccccc12)c1cc2c(cc1Br)OCO2,92.5% (inactive)
9,COc1ccc(OC)c(NC(=O)c2cc3oc4ccccc4c3cc2O)c1,88.6% (inactive)
10,COc1ccc2[nH]cc(/C=C3/C(=O)Nc4ccc(Cl)cc43)c2c1,49.6% (inactive)
11,O=c1[nH]c(=O)n(C2CC(O)C(CO)O2)cc1C(F)(F)F (centres undefined),-56.9% (active)
12,CN1CCN(Cc2ccc(NC(=O)c3[nH]ncc3Nc3ccnc4ccnn34)cc2)CC1,107% (inactive)
13,Nc1cc(Cl)c(S(N)(=O)=O)cc1S(N)(=O)=O,35.1% (inactive)
14,Cc1cc(O)c2c(c1)C[C@H]1[C@@H]3CC[C@H]4CC(=O)CC[C@]4(C)[C@H]3CC(=O)[C@]21C,83.8% (inactive)
15,COc1ccccc1[C@H]1c2[nH]c3ccccc3c2C[C@H]2C(=O)N(CCCCCCC(=O)NO)CC(=O)N12,72.4% (inactive)
16,c1csc([C@@H]2C[C@@H]3Cc4ccc5ccccc5c4N2O3)c1,97.7% (inactive)
17,CN(CC(=O)Nc1nc2ccccc2[nH]1)S(=O)(=O)c1ccc(Cl)cc1,88.3% (inactive)

row,Structure (SMILES),growth
1,OCc1nnn(-c2ccccc2)c1CO,115% (inactive)
2,Cc1cc2c(cc1[N+](=O)[O-])NC(CNC(C)C)CC2 (centres undefined),95.1% (inactive)
3,CO[C@H]1/C=C/O[C@@]2(C)Oc3c(C)c(O)c4c(O)c(c(/C=N/N5C(C)CN(Cc6ccccc6)CC5C)c(O)c4c3C2=O)NC(=O)/C(C)=C\C=C\[C@H](C)[C@H](O)[C@@H](C)[C@@H](O)[C@@H](C)[C@H](OC(C)=O)[C@@H]1C (some centres undefined),-20.3% (active)
4,COc1ccc(C(=O)Nc2nc(-c3ccc(Cl)cc3)cs2)cc1,120% (inactive)
5,Cn1cc(-c2csc(-c3cn(C)c4ncccc34)n2)c2cc(Br)cnc21,79.2% (inactive)
6,CCCc1cc(=O)n2c(C(=O)Nc3ccccc3OC)c(C(=O)Nc3ccc(F)cc3)sc2n1,24.8% [30 µM] (inactive)
7,O=[N+]([O-])c1ccc2c(c1)S(=O)c1cc([N+](=O)[O-])ccc1N2,102% (inactive)
8,C=C(C)[C@H]1CC/C(C)=C/CC[C@]2(C)O[C@H]2CC/C(C=O)=C\C1O (some centres undefined),109% (inactive)
9,C[C@@H]1CC[C@H]2[C@@H](C)C(O)O[C@@H]3O[C@]4(C)CC[C@@H]1[C@]32OO4 (some centres undefined),9.21% (active)
10,O=C1Nc2ccccc2C12Nc1cc(Cl)ccc1S2 (centres undefined),97.2% (inactive)
11,O=C(Oc1ccc[nH]c1=O)c1cccc(Cl)c1,99.1% (inactive)
12,CN(C)c1ccc(/C=C\c2ccnc3ccccc23)cc1,-35.5% (active)
13,CCOC(=O)/C=C(/C)Sc1cc(O)c2ccccc2c1O,21.6% (inactive)
14,CCC(C)CC(C)C(=O)c1c(O)ccn(O)c1=O (centres undefined),4.73% (active)
15,CCS(=O)(=O)OCCCl,-5.43% (active)
16,COC(=O)CC1=C(C)/C(=C/c2[nH]c(-c3ccc[nH]3)cc2OC)N=C1C,5.14% (active)
